Inconclusive results are not listed. Activity calls are given as the source filed them. The calls were made as follows, unless noted: active = hit-call score of the fitted dose curve at least 0.9, where 1 is the maximum; inactive = score below 0.9.
Tests used:
[1] = Tanguay_ZF_120hpf_DP24: Oregon State University Tanguay Lab 24 Hour Post-fertilization zebrafish Assay for Delayed Development (AID 2284390)
How it was run: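 Scored at 24 hpf as a binary present/absent call of delayed development by brightfield, with dead embryos not assessed. Embryos (5D wild type, chorion removed with pronase at 4 hpf) dosed statically from 6 hpf at 28 C in 0.64% DMSO.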

[2] = Tanguay_ZF_120hpf_CRAN: Oregon State University Tanguay Lab 120 Hour Post-fertilization zebrafish Assay for Craniofacial Malformation (AID 2284397)
How it was run: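 Scoring of craniofacial malformation as a binary endpoint was done at 120 hpf by brightfield microscopy and was not done in dead embryos. Exposure was static, starting at 6 hpf, in dechorionated wild-type embryos held singly at 28C with 0.64% DMSO final.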

[3] = Tanguay_ZF_120hpf_AXIS: Oregon State University Tanguay Lab 120 Hour Post-fertilization zebrafish Assay for Axial Malformation (AID 2284398)
How it was run: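 Scoring was binary (present or absent) for body-axis defects, judged by brightfield imaging at 120 hpf in surviving larvae. Exposure was static at 28C from 6 hpf in chorion-free 5D wild-type embryos, with 0.64% DMSO vehicle.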

[4] = Tanguay_ZF_120hpf_MORT: Oregon State University Tanguay Lab 120 Hour Post-fertilization zebrafish Assay for Mortality (AID 2284399)
How it was run: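 Mortality, recorded present/absent via brightfield imaging at 24 and 120 hpf, in 5D zebrafish embryos exposed statically from 6 hpf after pronase chorion removal. Exposure at 28C, 0.64% DMSO vehicle, DMSO baseline.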

[5] = Tanguay_ZF_120hpf_EDEM: Oregon State University Tanguay Lab 120 Hour Post-fertilization zebrafish Assay for Edema Malformation (AID 2284400)
How it was run: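 Edema recorded as a binary endpoint under brightfield at 120 hpf, excluding embryos that died. Exposure was static, sealed, 28C, from 6 hpf in dechorionated wild-type larvae, final DMSO 0.64%, DMSO as baseline.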

[6] = Tanguay_ZF_120hpf_BRN: Oregon State University Tanguay Lab 120 Hour Post-fertilization zebrafish Assay for Brain Region Malformation (AID 2284402)
How it was run: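 Binary brightfield scoring of brain malformation at 120 hpf in 5D wild-type larvae, chorion removed with pronase at 4 hpf. Static exposure began at 6 hpf, 28C, sealed plates, DMSO 0.64% (vol/vol) as vehicle baseline.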

[7] = Tanguay_ZF_120hpf_TCHR: Oregon State University Tanguay Lab 120 Hour Post-fertilization zebrafish Assay for Touch Responsive (AID 2284403)
How it was run: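 Binary touch-response calls are made at 120 hpf in 5D wild-type zebrafish larvae. These larvae were dechorionated with pronase and exposed singly from 6 hpf in sealed, dark plates at 28 °C with 0.64% DMSO final; dead embryos are excluded.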

[8] = Tanguay_ZF_120hpf_ANY: Oregon State University Tanguay Lab 120 Hour Post-fertilization zebrafish Assay for Any Mortality and Malformation (AID 2284404)
How it was run: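 Dechorionated Tropical 5D wild-type embryos, one per well from 6 hpf, static exposure in sealed, dark plates at 28C until 120 hpf, 0.64% DMSO final. Brightfield scoring of mortality and malformations as binary presence/absence, pooling 13 morphology endpoints.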

[9] = CCTE_Padilla_ZF_Score.Craniofacial: CCTE's 144 Hour Post-fertilization zebrafish Assay Score for Craniofacial Malformation, Padilla Lab (AID 2284405)
How it was run: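 Craniofacial defects were scored at 6 dpf by two blinded observers using stereomicroscopy. Exposure of wild-type embryos began at 6–8 hpf in sealed wells of 10% Hanks' solution at 26C, with chemical removed by rinsing at 5 dpf.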

[10] = CCTE_Padilla_ZF_Score.Edema: CCTE's 144 Hour Post-fertilization zebrafish Assay Score for Edema Malformation, Padilla Lab (AID 2284406)
How it was run: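 Edema scored at 6 dpf by two blinded observers under a stereo microscope, in single outbred wild-type larvae exposed from 6-8 hpf in sealed wells (Hanks', 26C, 14:10 h light) and chemical-free after a 5 dpf rinse.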

[11] = CCTE_Padilla_ZF_Score.Spine: CCTE's 144 Hour Post-fertilization zebrafish Assay Score for Spine Malformation, Padilla Lab (AID 2284407)
How it was run: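 Spine malformation scored at 6 dpf by two independent blinded observers under stereomicroscope, after static sealed exposure from 6–8 hpf at 26C in Hanks' solution with rinse on 5 dpf. Positive-direction fit against DMSO control.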

[12] = CCTE_Padilla_ZF_Score.Swim_bladder: CCTE's 144 Hour Post-fertilization zebrafish Assay Score for Swim Bladder Malformation, Padilla Lab (AID 2284408)
How it was run: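 Swim bladder inflation scored at 6 dpf by two blinded observers under a stereo microscope. Exposure ran from 6–8 hpf in sealed wells of 10% Hanks' at 26C, with rinsing at 5 dpf; DMSO served as baseline.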

[13] = CCTE_Padilla_ZF_Score.Position: CCTE's 144 Hour Post-fertilization zebrafish Assay Score for Position, Padilla Lab (AID 2284409)
How it was run: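 Wild-type zebrafish embryos (with chorions) exposed singly from 6–8 hpf in sealed wells of Hanks' solution at 26C, rinsed at 5 dpf. At 6 dpf, blinded assessors scored abnormal water-column position by brightfield stereomicroscopy, relative to DMSO.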

[14] = CCTE_Padilla_ZF_Score.Living: CCTE's 144 Hour Post-fertilization zebrafish Assay Score for Viability, Padilla Lab (AID 2284410);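 also: larval death at 6 dpf judged by absent heartbeat or coagulation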
How it was run: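 Mortality at 6 dpf, judged as absent heartbeat or coagulation by two blinded observers, after sealed static exposure beginning at 6–8 hpf at 26C. Larvae were rinsed free of chemical at 5 dpf, and activity was fitted relative to DMSO.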

[15] = CCTE_Padilla_ZF_Score.General: CCTE's 144 Hour Post-fertilization zebrafish Assay Score for General Malformation, Padilla Lab (AID 2284411)
How it was run: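 Malformation, death and hatching were scored at 6 dpf by two blinded observers under a stereo microscope. Embryos were dosed singly from 6-8 hpf in sealed plates of 10% Hanks' at 26C and rinsed on 5 dpf; DMSO baseline.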

[16] = CCTE_Padilla_ZF_Score.Tail: CCTE's 144 Hour Post-fertilization zebrafish Assay Score for Tail Malformation, Padilla Lab (AID 2284414)
How it was run: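 Tail malformations were scored at 6 dpf by two blinded assessors under a stereo microscope. Chorionated embryos had been exposed from 6-8 hpf in sealed wells of 10% Hanks' at 26 C, then rinsed free of chemical at 5 dpf.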

[17] = CCTE_Padilla_ZF_Score.Blood_pooling: CCTE's 144 Hour Post-fertilization zebrafish Assay Score for Blood Pooling, Padilla Lab (AID 2284415)
How it was run: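 Blood pooling was scored at 6 dpf under a stereo microscope by two blinded assessors, fitted upward against DMSO. Single embryos were dosed at 6–8 hpf in 10% Hanks', kept sealed at 26C (14:10 h cycle) and rinsed at 5 dpf.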

[18] = CCTE_Padilla_ZF_Score.Any: CCTE's 144 Hour Post-fertilization zebrafish Assay Score for Any Mortality or Malformation, Padilla Lab (AID 2284416)
How it was run: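 Wild-type zebrafish embryos with chorions, one per well in 10% Hanks' from 6–8 hpf, dosed in sealed plates at 26 C, 14:10 h light:dark; rinsed at 5 dpf; blinded scoring at 6 dpf for death or malformation, versus DMSO.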

[19] = tested on: SRY-box transcription factor 2 (SOX2) Protein Expression, Deisenroth Lab, SOX2 (gene 6657); assay: CCTE_Deisenroth_DEVTOX-GLR_Endo_SOX2: CCTE's DevTox GLR-Endo Assay Evaluation of SRY-box transcription factor 2 (SOX2) Protein Expression, Deisenroth Lab (AID 2284412; active = hit-call score of the fitted dose curve at least 0.9, where 1 is the maximum)
How it was run: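 Endpoint is percent SOX2-positive cells (SOX2+ count/total cells) minus 0.2% DMSO control, from high-content imaging of fixed, nuclear-stained RUES2-GLR cells. Dosing twice at 24 h intervals over 48 h differentiation, 1 nM–200 uM in 10 points.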

[20] = tested on: SRY-box transcription factor 17 (SOX17) Protein Expression, Deisenroth Lab, SOX17 (gene 64321); assay: CCTE_Deisenroth_DEVTOX-GLR_Endo_SOX17: CCTE's DevTox GLR-Endo Assay Evaluation of SRY-box transcription factor 17 (SOX17) Protein Expression, Deisenroth Lab (AID 2284413)
How it was run: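 Human RUES2-GLR cells carrying an inducible fluorescent reporter are differentiated in defined media for 48 h and dosed twice, 24 h apart. After fixation and nuclear staining, imaging yields SOX17+ cell percentage relative to 0.2% DMSO-treated differentiated cells.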

Measured: AC50

O=C(CC(=O)C(F)(F)C(F)(F)C(F)(F)F)c1cccs1
active: [5] 65.8 µM | [8] 67.7 µM | [12] 2.41 µM | [14] 7.34 µM | [18] 3.55 µM
not listed: [19] | [20]
inactive: all other assays above

FC(F)(F)C1(F)C(F)(F)C(F)(F)C(F)(F)C(F)(C(F)(F)F)C1(F)F (stereo unspecified)
inactive: [9] | [10] | [11] | [12] | [13] | [14] | [15] | [16] | [17] | [18]

CCCCc1oc2ccccc2c1C(=O)c1cc(I)c(OCCN(CC)CC)c(I)c1
active: [19] 31 µM | [20] 25.6 µM

CN(C)CCOC(c1ccccc1)c1ccccc1
active: [19] 2.01 µM | [20] 54.7 µM

O=C(F)C(F)(F)C(F)(F)C(F)(F)C(=O)F
inactive: [9] | [10] | [11] | [12] | [13] | [14] | [15] | [16] | [17] | [18]

NC(C(F)(F)F)C(F)(F)F
inactive: [9] | [10] | [11] | [12] | [13] | [14] | [15] | [16] | [17] | [18]

CN(CCO)S(=O)(=O)C(F)(F)C(F)(F)C(F)(F)C(F)(F)C(F)(F)C(F)(F)C(F)(F)C(F)(F)F
active: [2] 29.5 µM | [3] 29.6 µM | [5] 29.6 µM | [7] 29.6 µM | [8] 28.9 µM | [14] 10.7 µM | [18] 9.78 µM
not listed: [19] | [20]
inactive: all other assays above

COC(=O)C(F)(F)C(F)(F)C(F)(F)C(F)(F)C(F)(F)F
inactive: [9] | [10] | [11] | [12] | [13] | [14] | [15] | [16] | [17] | [18]

O=C(O)C(F)(F)OC(F)(F)C(F)(F)OC(F)(F)C(F)(F)OC(F)(F)C(F)(F)C(F)(F)C(F)(F)F
active: [4] 51.1 µM | [8] 34.4 µM | [10] 3.21 µM | [12] 3.2 µM | [13] 8.31 µM | [14] 8.88 µM | [15] 2.18 µM | [18] 2.9 µM
not listed: [19] | [20]
inactive: all other assays above

FC(F)=C(F)C(F)(F)C(F)(F)C(F)(F)C(F)F
inactive: [9] | [10] | [11] | [12] | [13] | [14] | [15] | [16] | [17] | [18]

FC1(F)C=CC(F)(F)C1(F)F
inactive: [9] | [10] | [11] | [12] | [13] | [14] | [15] | [16] | [17] | [18]

C=CC(=O)OCCC(F)(F)C(F)(F)C(F)(F)C(F)(F)C(F)(F)C(F)(F)C(F)(F)C(F)(F)F
not listed: [19] | [20]
inactive: all other assays above

O=P(O)(O)CCC(F)(F)C(F)(F)C(F)(F)C(F)(F)C(F)(F)C(F)(F)F
active: [10] 23.9 µM | [14] 32.1 µM | [18] 25.6 µM
not listed: [19] | [20]
inactive: all other assays above

O=C1c2ccc(O)c(O)c2C(=O)c2c(O)ccc(O)c21
inactive: [15]

O=C1NS(=O)(=O)c2ccccc21
inactive: [20]
